Compound activity from PubChem BioAssay.
ALDH1A1 inh: inhibitors of human aldehyde dehydrogenase 1A1; hit rate 7.3% among 220,000; Potency, µM (top dose mostly 75.3 µM), without a hit: top-dose activity, negative = inhibition, actives largely listed as inhibitors; P00352; Purified ALDH1A1, NADH fluorescence, propionaldehyde substrate;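 note: potency is the fitted concentration of half-maximal effect; plate controls were no enzyme wells and a reference inhibitor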
Target sequence (P00352 whole entry, looked up): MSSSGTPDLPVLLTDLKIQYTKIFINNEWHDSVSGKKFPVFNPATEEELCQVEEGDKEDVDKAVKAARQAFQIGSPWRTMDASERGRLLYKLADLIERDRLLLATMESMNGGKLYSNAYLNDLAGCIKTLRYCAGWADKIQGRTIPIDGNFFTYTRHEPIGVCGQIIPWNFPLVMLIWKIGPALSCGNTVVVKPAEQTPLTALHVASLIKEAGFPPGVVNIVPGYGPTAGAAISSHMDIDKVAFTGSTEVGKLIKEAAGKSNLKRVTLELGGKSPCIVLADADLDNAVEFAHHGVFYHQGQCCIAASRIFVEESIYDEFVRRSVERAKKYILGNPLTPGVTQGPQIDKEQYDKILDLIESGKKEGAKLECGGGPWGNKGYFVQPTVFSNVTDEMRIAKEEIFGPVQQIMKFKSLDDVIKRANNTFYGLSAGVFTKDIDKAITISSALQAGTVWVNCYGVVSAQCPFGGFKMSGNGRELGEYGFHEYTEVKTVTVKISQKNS
HPGD inh: blocks human HPGD enzyme activity. P15428. Potency, µM, for inactives: at the highest dose activity change, negative = inhibition, most hits filed as inhibitors. hit rate 4.3% among 150,000. purified HPGD, NADH fluorescence kinetic, PGE2 substrate; note: potency is the fitted concentration of half-maximal effect
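NADH formation kinetics: reaction with 30 uM PGE2 and 1 mM NAD+ (final), 20 nM enzyme, Tris-HCl pH 8 with Tween 20, after 15 min compound preincubation at room temperature. Fluorescence change, last versus first of five reads.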
Luc counter: Kinase-Glo luciferase inhibition (counter-screen); Q27757; Kinase-Glo luciferase, ATP luminescence, 8 min; Potency, µM (top dose mostly 38.3 µM), without a hit: top-dose activity change, negative = inhibition, actives largely listed as inhibitors; hit rate 0.28% among 200,000; active = well fitted inhibition curve with a large enough effect; inconclusive = small, poorly fitted or top-dose-only effect; note: potency is the fitted concentration of half-maximal effect; nearly all actives have a fitted effect of over 60% in size
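Light output from Kinase-Glo luciferase with luciferin and 10 uM ATP in 50 mM imidazole pH 7.2, KCl, MgCl2, Tween 20, BSA; compound pin-delivered, 8-min ambient incubation, then luminescence read.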
Lamin A splicing: modulators of lamin A splicing | HeLa LMNA splicing GFP/RFP minigene ratio, 48 h | Potency, µM (doses to about 46.1 µM), for the others: top-dose ratio change, negative = inhibition, most hits filed as inhibitors | hit rate 0.01% among 200,000 | AID 1487; active = well fitted inhibition curve with a large enough effect in the signal ratio, with a control signal flat, not every such curve was filed as active; inconclusive = small, poorly fitted or top-dose-only effect, or effect the other way, or a change in a side signal; the % refers to the signal ratio; note: potency is the fitted concentration of half-maximal effect
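Read-out is the ratio of GFP to DsRed2 object intensity, acquired by 488 nm laser-scanning cytometry on HeLa lamin A-EGFP minigene reporter cells. Compound incubation 48 hrs at 37 °C in Opti-MEM with 2% FBS; DMSO 0.5% final.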
PNC inhibitor: inhibitors of perinucleolar compartment assembly; PC3M PTB-GFP, PNC prevalence imaging, 16 h; active compounds read low; activity change (PNC), negative = inhibition, % at 10 µM; AID 2417; hit rate 3.1% among 140,000;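 active = readout at or below -70, meaning at least 70% loss of cells showing the perinucleolar compartment, a nuclear body marking cancer cells; inconclusive = readout between -30 and a set limit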;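 note: plate controls were DMSO wells for no effect and camptothecin positive control wells for full effect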
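Read-out is percentage of cells bearing a perinucleolar compartment, from automated 20x imaging of fixed, Hoechst-stained PC3M PTB-GFP cells. Cells were seeded 4 h, then exposed 16 h to compound (23 nl of library stock) in duplicate plates.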
An asterisk follows results filed as active; u = inconclusive; x = no result shown; ! = not confirmed by another sample; [ ] = dose if it differs, or a comment. Compounds with a hit are over-represented: about 10% of the library has one in this group of screens. Unless noted, calls come from the whole dose curve; as a rule, active = well fitted inhibition curve with a large enough effect (not every such curve was filed as active); inconclusive = small, poorly fitted or top-dose-only effect, or another doubt; inactive = no such curve, though single readings can be large or run the other way. Unless noted, % is set by controls: 0 for no effect and ±100 for the full control effect.

SMILES	ALDH1A1 inh	HPGD inh	Luc counter	Lamin A splicing	PNC inhibitor
O=C(O)/C=C/C(=O)Nc1ccc(OC(F)(F)Cl)cc1	25µM*	x	1%	u	x
COc1ccccc1CNC(=O)C1CCCN1S(=O)(=O)c1cccc2cccnc12 (centres undefined)	u	22µM*	3%	-6%	0
O=S1(=O)N=C(Nc2ccc(N3CCOCC3)cc2)c2ccccc21	0%	1%	0%	-9%	6
C=CCNC(=O)c1ccc(CNS(=O)(=O)c2ccc(NC(C)=O)cc2)cc1	-5%	20µM*	-1%	9%	26
CC(=O)CSCc1ccccn1	3.5µM*	-7%	-4%[7.66 µM]	x	x
COc1ccccc1N1CCN(C(=O)/C=C/c2ccccc2)CC1	1%	-10%	3%	7%	-100*
COc1ccc(C(=O)NCCSCc2ccccc2C)cc1	u	-12%	-2%	4%	23
CCOCC(=O)Nc1nc2ccc(S(C)(=O)=O)cc2s1	18µM*	-26%	-11%	2%	-6
CC(=O)c1ccc(NC(=O)c2cc(Cl)nc3ccccc23)cc1	-12%	x	-1%	0%[46 µM]	x
N#CCCN(/N=C/c1cccnc1)C1=NS(=O)(=O)c2ccccc21	2µM*	x	-1%	u	x
CCN(CC)c1ccc(C(=O)N2CCC(c3ccncc3)CC2)cc1	x	x	x	15%[46 µM]	x
O=C(Nc1ccc(Br)cc1F)c1cc(S(=O)(=O)NC2CCCCC2)ccc1F	x	x	x	-26%[46 µM]	x
CSc1nnc(C)c(/C=C/Nc2ccc(F)cc2F)n1	u	x	-1%	u	x
CN1CCCC2(CCN(C(=O)c3cc(C(F)(F)F)cc(C(F)(F)F)c3)CC2)C1	11%	-9%	-3%	x	x
Cc1cccc(NS(=O)(=O)c2ccc3c(c2)CCCN3C(=O)C2CCC2)c1C	x	x	x	-5%[46 µM]	x
CN1C(=O)S/C(=C/c2cccn2-c2cccc(C(=O)O)c2)C1=O	-11%	x	-3%	-5%[1.84 µM]	x
O=C(O)c1ccc(NS(=O)(=O)c2cc(Cl)ccc2Cl)cc1O	0%	u	3%	-9%	-8
COc1ccccc1NCc1ccc([N+](=O)[O-])s1	14µM*	-10%	0%	9%	u
O=C(O)Cn1cnc2scc(-c3cccs3)c2c1=O	-3%	-22%	-2%	3%	9
Cc1ccc(N2CC(C(=O)Nc3ccc(S(=O)(=O)Nc4nccs4)cc3)CC2=O)cc1 (centres undefined)	20µM*	x	x	x	x
CC(C(=O)Nc1ccccc1-c1ccccc1)N1CCCCC1 (centres undefined)	20µM*	-17%	5%	12%	9
Cc1ccc(S(=O)(=O)/N=C2\SC(CC(=O)Nc3ccc(F)cc3)C(=O)N2c2ccccc2)cc1 (centres undefined)	5.6µM*	-20%	-1%	1%	20
O=C(O)CCN1C(=S)CSC1=S	-11%[13.5 µM]	-17%	-6%[7.66 µM]	x	x
COC(=O)N[C@H](CC(C)=O)c1ccccc1	5%	-8%	1%	-6%	-99*
O=C(COc1cccnc1[N+](=O)[O-])c1ccc(Cl)s1	0.71µM*	x	x	x	x
SMILES	ALDH1A1 inh	HPGD inh	Luc counter	Lamin A splicing	PNC inhibitor
Cc1nc2cnc(N3CCN(C)CC3)nc2n(-c2ccccc2)c1=O	u	x	x	2%	x
Cc1c(Cl)cccc1NC(=O)c1cc(-c2ccccc2O)n[nH]1	11%	13µM*	0%	u	-25
O=C1c2ccccc2C(=O)N1CSc1nnc(Nc2ccccc2F)s1	7.1µM*	-19%	1%	-11%	65
Cc1c(N=Cc2nc3ccccc3[nH]2)c(=O)n(-c2ccccc2)n1C	2%	-23%	-22%	6%	-15
Cc1ccc(-c2cc(C(=O)N3CCOCC3)c3ccccc3n2)cc1	u	u	-7%	2%	-98*
Cc1nc(-c2ccccc2)sc1CCNC(=O)C(=O)Nc1ccc(F)c(Cl)c1	x	x	x	8%[46 µM]	x
Cc1ccc(NC(=O)CN2CCN(C3CCCCC3)C(=O)C2=O)cc1	x	x	x	13%[46 µM]	x
O=C(NC(=S)NCc1ccccc1)c1ccccc1F	32µM*	-25%	-2%	-4%	44
N/C(CC(=O)Nc1cc(C(F)(F)F)ccc1Cl)=N\O	28µM*!	-4%	-2%[7.66 µM]	x	x
COc1ccc2c(c1)O[C@@H](c1cccc(C(F)(F)F)c1)[C@H](OC(=O)NC1CCCC1)C2=O	-7%	-12%	1%	x	x
COc1ccc2sc(N(Cc3cccnc3)C(=O)C3CCCCC3)nc2c1	x	x	x	-17%[46 µM]	x
Cc1cccc(C(=O)Nc2nnc(S(=O)(=O)N(C)Cc3ccco3)s2)c1	x	x	x	21%[46 µM]	x
O=C(/C=C/c1ccc(Cl)cc1)NC(=S)Nc1ccc(N2CCOCC2)c(Cl)c1	14µM*	x	x	-11%	-26
CC1CCN(c2c(NCC3CCC(C(=O)NCc4ccccc4)CC3)c(=O)c2=O)CC1 (centres undefined)	9%	18µM*	1%	-5%	u
COc1cccc(OC)c1C(=O)Nc1cc(Cl)ccc1N1CCOCC1	-4%	-3%	1%	-5%	19
O=C1C=C(Nc2ccccc2)c2ccccc2C1=O	2%	x	-13%	u	x
COC(=O)C1(CC(C)C)C=C2C(=C(C(C)C)C(=O)C2C)CN1 (centres undefined)	35µM*	u	-2%	x	x
COc1ccc(-c2c(C)nn(-c3ccccc3)c2N)cc1OC	8%	-14%	-1%	-6%	u
CCOC(=O)c1ccc(NC(=O)CSC2=NC(=O)C(CC)C(=O)N2)cc1 (centres undefined)	-4%	-14%	-3%	-3%	-8
